# Source: PubChem BioAssay (SRMLSC)
# Only some compounds are listed: those with a hit (about 6.3% of all), similar ones and a draw of the others.
# MK inhibit – S. pneumoniae MK inhibitors, primary screen, biochemical, PK/LDH-coupled NADH absorbance. inhibition, % at 10 µM. mevalonate kinase [Streptococcus pneumoniae D39]. purified MK, PK/LDH-coupled NADH absorbance 340 nm. 65,000 compounds, 0.48% hits;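 active means ranked among the strongest by inhibition in the single 10 µM screen, a fixed top-ranked set picked for dose follow-up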
# DPM-DC inhibit – S. pneumoniae DPM-DC inhibitors, primary screen, biochemical, PK/LDH-coupled NADH fluorescence. diphosphomevalonate decarboxylase (Streptococcus pneumoniae D39). purified DPM-DC. 65,000 compounds, 0.49% hits. calls only at 10 µM;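 active means the 320 compounds with the highest percent inhibition in the single-dose primary screen, excluding strongly autofluorescent ones, cut at about 32% in these data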;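 further: kinetic rate of NADH fluorescence loss reporting ADP formed by the decarboxylase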
# Abs 340nm – compound light absorbance at 340 nm, profiling panel, artefact control, biochemical, MLSMR library, data from PS, PMK, MK assays. compound absorbance at 340 nm, fold over control. fold change at 10 µM. 65,000 tested, under 10 active. AID 708, 2007;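 active means at 10 µM dose, initial 340 nm absorbance at least 2 fold that of control wells; inactive means change under 2 fold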;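 further: initial absorbance extrapolated from kinetic A340 decline of NADH oxidation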
# Spn PMK inh – S. pneumoniae PMK inhibitors, primary screen, biochemical, mevalonate pathway, pilot trial included | 65,000 compounds, 0.49% hits | AID 539, 2006 | purified PMK, PK/LDH-coupled NADH absorbance 340 nm | inhibition, % at 10 µM;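 active means top-ranked compounds by inhibition in the single 10 µM screen, taking a fixed number of the strongest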;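 further: 0% = full reaction with DMSO carrier and 100% = background rate without enzyme reaction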
# NADH enzymes – inhibitors of PK/LDH coupling enzymes, profiling panel, artefact control, biochemical, MLSMR library | coupled PK/LDH NADH assays, four targets | IC50, µM (highest dose often 10 µM), without a hit: at the top dose inhibition | 65,000 compounds, 0.02% hits;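 active means single-dose screening hits from any of four coupled enzyme assays that gave an IC50 when retested across doses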;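 further: the DPM-DC format reads NADH fluorescence rather than 340 nm absorbance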
# Autofluor 339 – intrinsic fluorescence of library compounds, ex339/em460 – biochemical, MLSMR library, data from DPM-DC assay, artefact control, profiling panel. 65,000 compounds, 5.5% hits. compound autofluorescence, ex339/em460 nm, NADH buffer; hits give high values; 1 = no-compound wells, NADH background. fluorescence fold increase at 10 µM;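 active means at 10 µM, mean starting fluorescence two-fold or more over control wells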;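 further: signal is the first read of a kinetic run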
# Active calls of the source: *; i = inactive; x = not tested or not shown; + = active, no number.
SMILES,MK inhibit,DPM-DC inhibit,Abs 340nm,Spn PMK inh,NADH enzymes,Autofluor 339
CN1CCCN(Cc2ccccc2C(F)(F)F)CC1,57*,i,1.1,10,22%,1.1
C=CCn1cnc2c(c1=O)c1nc3ccccc3nc1n2-c1ccccc1,0,i,1.1,13,13%,2.4*
Brc1ccccc1Cn1c(-c2cncs2)nc2ccccc21,0,i,1.1,0,0%,1.1
CNc1nc2sc3c(c2c(=O)n1C)CC(C)(C)SC3,6,i,1,2,5%,2.2*
Cc1ccc(CN(C)CCc2ccccn2)cc1,56*,i,1.1,3,20%,1.1
CCOC(=O)c1cnc2c(C(=O)OC)cccc2c1NCc1ccco1,6,x,1.1,5,6%,3.4*
CC(C)Oc1ccc2c(=O)c(-c3ccccc3)coc2c1,7,i,0.97,4,2%,1
COc1cc(C(=O)N2CCN(Cc3ccccc3C(F)(F)F)CC2)cc(OC)c1OC,45*,i,1.1,0,15%,1.1
O=C(O)c1c[nH]c2ccc(S(=O)(=O)N3CCOCC3)cc12,8,i,1,10,6%,1
Cn1cnnc1SCC(=O)NC(=O)NC1CCCC1,0,i,0.98,10,3%,1.1
CCOC(=O)N1CCN(C(=O)CN(Cc2ccccc2)S(=O)(=O)c2ccc(OC)c(C)c2)CC1,+,i,0.99,0,4%,1
O=c1[nH]c2ccccc2nc1C(F)(F)C(F)F,6,x,1.1,4,5%,2.1*
COc1ccc(-c2ncc3ccccn23)cc1,12,x,1.1,11,12%,3.2*
Cc1oc2cc(OCC(=O)O)ccc2c(=O)c1Oc1ccccc1,5,i,1.1,0,2%,1.3
CCOC(=O)C1CCN(Cc2ccc(N(C)C)cc2)CC1,43*,i,1.1,0,14%,1.1
Cc1ccc(S(=O)(=O)Nn2c(C)ccc2C)cc1,9,i,1.1,10,8%,1.1
CCOC(=O)c1c(-c2cccs2)csc1NC(=O)c1ccncc1,6,x,1,5,6%,2.2*
COc1ccc(-c2noc(-c3ccccc3F)n2)cc1,4,i,1,8,5%,1.1
NC(=O)c1nc(C2CCCCC2)nc2c1[nH]c(=O)n2-c1ccc(F)cc1,4,x,1,7,6%,2.1*
CCN(CC)C(=O)CSc1nc(C)cc(-c2cccs2)c1C#N,11,i,1.1,8,10%,1.1
CCSc1nnc(NC(=O)C(CC)Oc2ccccc2)s1 (configuration not stated),14,i,0.81,21,12%,1.1
c1ccc(OCc2nc(-c3ccccc3)no2)cc1,2,i,1,1,1%,1.1
Cc1cc(=O)oc2cc(OCC(=O)N3c4ccccc4CC3C)ccc12 (configuration not stated),0,i,1.1,14,7%,1.9
Cc1cc(C)n(-c2nc3ccccc3n3cnnc23)n1,11,i,1.1,12,8%,1.1
Cc1ccccc1-c1nnc(-c2ccccc2)o1,5,i,1,8,10%,1.1
COC(=O)c1ccccc1S(=O)(=O)N(Cc1cc2ccc(OC)cc2[nH]c1=O)CC1CCCO1 (configuration not stated),0,i,1.1,25*,10%,1.2
Cc1cc(OCCOCCN2CCCC2)ccc1C(C)C,41*,i,1.1,2,14%,1.1
Fc1ccc(-n2c(-c3ccco3)nc3nc4ccccc4nc32)cc1,0,x,1.1,16,8%,5.1*
COc1ccc(CCNC(=O)C2CCCN2C(=O)Nc2cccc(C(C)=O)c2)cc1OC (configuration not stated),7,i,1,4,4%,1.1
